Shown are actives, neighbours in structure and some others; about 2.4% of the full set was active somewhere.
D2 ag-1 = Beta-Arrestin HTS for Positive Allosteric Modulators of the Human D2 Dopamine Receptor: Agonists; D(2) dopamine receptor (Homo sapiens), P14416; DiscoveRx PathHunter D2 beta-arrestin, luminescence, 90 min; 100% = 57 uM dopamine signal; activation, % (concentration not given with the values); actives 0.084% (n = 360,000); AID 624465, 2012; in the data active means activation above about 40%; inconclusive means between about 15% and that limit
Target sequence (P14416 whole entry, looked up): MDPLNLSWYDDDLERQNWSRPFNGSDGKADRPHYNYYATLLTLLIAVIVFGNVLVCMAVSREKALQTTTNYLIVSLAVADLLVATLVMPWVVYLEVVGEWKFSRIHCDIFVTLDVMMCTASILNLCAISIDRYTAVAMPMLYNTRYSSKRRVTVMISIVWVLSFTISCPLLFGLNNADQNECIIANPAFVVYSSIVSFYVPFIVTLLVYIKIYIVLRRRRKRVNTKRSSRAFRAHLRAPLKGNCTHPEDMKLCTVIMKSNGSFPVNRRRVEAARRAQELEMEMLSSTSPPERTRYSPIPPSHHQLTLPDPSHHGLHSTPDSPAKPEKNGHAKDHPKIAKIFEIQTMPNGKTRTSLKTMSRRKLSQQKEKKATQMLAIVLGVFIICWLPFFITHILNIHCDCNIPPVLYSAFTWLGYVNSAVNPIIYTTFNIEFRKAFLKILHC
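DiscoveRx PathHunter D2 beta-arrestin cells (2,100/well) attached overnight, then compound-stimulated 90 min at 37 C in HBSS/10 mM HEPES/0.1% Tween-20 buffer; beta-galactosidase complementation read by luminescence after 1 h at ambient temperature. Dopamine 57 uM final (EC100) as control.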
D2 PAM-1 = Beta-Arrestin HTS for Positive Allosteric Modulators of the Human D2 Dopamine Receptor: Potentiators; D(2) dopamine receptor (Homo sapiens), P14416; DiscoveRx D2 beta-arrestin cells, luminescence, 90 min; 100% = 57 uM dopamine signal; potentiation, % (concentration not given with the values); actives 0.23% (n = 360,000); AID 624464, 2012; in the data active means potentiation above about 50%; inconclusive means mostly about 30% to 49%
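PathHunter D2 cells, attached overnight at 37 deg C, received compound in DMSO plus dopamine at EC20 (50 nM final) for 90 min at 37 deg C. Beta-arrestin recruitment was read as luminescence after 1 h with detection reagent at ambient temperature.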
D2 PAM-2 = HTS Assay for Positive Allosteric Modulators of the Human D2 Dopamine Receptor: Primary Screen for Potentiators; HEK293 T-REx D2, calcium flux, EC20 dopamine potentiation; potentiation, % at 10 µM; actives 0.34% (n = 340,000); AID 485347, 2010;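 active means potentiation over 3 SD above the plate norm, cut at about 30% in these data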; further: 0% is about no effect
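Primary screen. Calcium kinetics in induced HEK293 T-REx D2 cells: compound pre-addition 180 s, EC20 dopamine, 180 s more.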
D2 antag = HTS Assay for Allosteric Antagonists of the Human D2 Dopamine Receptor: Primary Screen for Antagonists | D(2) dopamine receptor (Homo sapiens), P14416 | HEK293 TREx D2 cells, calcium flux, dopamine EC80 | inhibition, % at 10 µM | actives 2% (n = 340,000) | AID 485344, 2010; in the data active means inhibition above about 30%; inactive means below that, where a call was filed; further: 0% is about no effect
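Overnight-induced (tetracycline, 30 C) HEK293 T-REx cells carrying force-coupled D2 receive a no-wash calcium dye, then compound, then EC80 dopamine at 180 s; signals are read kinetically throughout.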
D2 ag-2 = HTS Assay for Allosteric Agonists of the Human D2 Dopamine Receptor: Primary Screen for Agonists. HEK293 T-REx D2 cells, calcium flux agonist mode. activation, % at 2 µM. D(2) dopamine receptor (Homo sapiens), P14416. actives 0.53% (n = 340,000). AID 485358, 2010;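 active means activation over 3 SD above normal in the single-dose calcium agonist read, cut at about 30% in these data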; further: 0% is about no effect
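Calcium-flux readout, 1 cycle/sec over 180 s following compound pin transfer, in inducible HEK293 Trex D2 cells (force-coupled); dopamine controls included. Positive calcium responses during this window marked compounds as potential agonists.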
An asterisk follows results filed as active; u = inconclusive; x = no result given.

SMILES | D2 ag-1 | D2 PAM-1 | D2 PAM-2 | D2 antag | D2 ag-2
CCOC(=O)c1cccc(NC(=O)c2cnc3sc(N4CCOCC4)nn3c2=O)c1 | x | x | 1 | x | 1
N#C/C(=C\c1ccncc1)c1nc2ccccc2[nH]1 | 9 | 21 | 3 | -6 | 2
OC1(C#CCN2CCCC2)CCCCC1 | -1 | -5 | 4 | -15 | -1
COc1ccc(N2CCN(CCCNC(=O)CCC(=O)N3CCOc4ccc(Cl)cc43)CC2)cc1 | -6 | -39 | -27 | -4 | 0
Cc1cc(C(C)(C)C)cc(C)c1CC1=NCCN1 | -1 | -21 | -30 | 50* | 23
CN1CCN(c2nc(-c3ccccc3)cc(C(F)(F)F)n2)CC1 | -3 | -36 | -7 | 75* | -1
OCCN1CCN(CC/C=C2/c3ccccc3Sc3ccc(Cl)cc32)CC1 | -2 | -24 | -12 | 73* | -1
Cc1ccc(CN2C(=O)C(O)(CC(=O)c3ccc(C)cc3)c3ccccc32)cc1 (configuration not stated) | x | x | 12 | x | 1
O=C1Cc2c([nH]c3ccc([N+](=O)[O-])cc23)-c2ccccc2N1 | -2 | -17 | x | x | x
O=C(COC(=O)CCNS(=O)(=O)c1ccc(Cl)cc1)NCc1ccccc1 | -2 | -10 | x | x | x
CCOC(=O)CN(C(=O)CSc1nnc2c(n1)[nH]c1ccc(OC)cc12)c1ccc(F)cc1 | 0 | -27 | -27 | 80* | 1
COc1ccc(OCc2cc(C(=O)NC(C)Cc3ccccn3)no2)c(Cl)c1 (configuration not stated) | 9 | -12 | -7 | 33* | -1
CN1CCCC(OC(=O)c2ccc(S(=O)(=O)N(C)C)cc2)C1 (configuration not stated) | 1 | -5 | -4 | 18 | -1
Cc1ccc(-c2cnc(-c3ccncc3)o2)cc1 | 2 | -5 | 6 | 32* | 0
Cc1csc2nc(COC(=O)CNC(=O)c3ccc(F)cc3)cc(=O)n12 | x | x | -7 | x | 0
OC1CCCCC1Sc1nc2ccccc2s1 (configuration not stated) | -2 | -2 | -12 | 40* | 0
CCN(CC(=O)Nc1cc(Cl)ccc1C)C(=O)CSCc1c(C)noc1C | 0 | -10 | -16 | 33* | 0
O=C(CCC1CCCCC1)Nc1nccs1 | 0 | -14 | -5 | 43* | 0
CC(C)Oc1ccc(C2CC(=O)N(c3ccccc3)C2=O)cc1 (configuration not stated) | -1 | 22 | x | x | x
O=C(N/N=C/c1cn(-c2ccccc2)nc1-c1cc2ccccc2o1)c1c[nH]c2ccccc12 | -2 | 5 | 4 | 34* | -1
CCc1ccccc1NC(=O)CN1CCCN(Cc2cc(C)ccc2C)S1(=O)=O | x | x | -19 | x | -2
CCOC(=O)N1CCN(C(=O)Nc2ccccc2)CC1 | -2 | -3 | -2 | 31* | 0
Cc1cccc(CCNC(=O)c2ccc3c(c2)nc2n3CCOC2)c1 | x | x | -17 | x | x
O=C(NCCO)c1ccc(-c2ccc3nncn3c2)cc1 | -4 | 2 | x | x | x
O=C1OC(c2ccccc2)(c2ccc(O)cc2)c2ccccc21 (configuration not stated) | -1 | -2 | x | x | x
SMILES | D2 ag-1 | D2 PAM-1 | D2 PAM-2 | D2 antag | D2 ag-2
O=C(O)c1ccc(N/N=C/C2=C(N3CCOCC3)C(=C\c3ccccc3)/CC2)cc1 | 11 | 51* | -5 | 10 | 11
O=C(CN1C(=O)CSc2ccc(S(=O)(=O)N3CCCC3)cc21)NCc1ccc(F)cc1Cl | x | x | -14 | x | 0
CC(=O)Nc1ccc(S(=O)(=O)N2CCN(Cc3cccc([N+](=O)[O-])c3)CC2)cc1 | -4 | -12 | -1 | 0 | 0
O=C(NCCCN1CCCC1=O)C1CCN(S(=O)(=O)c2ccc(Cl)cc2)CC1 | 4 | 2 | 12 | 18 | 0
COCCCNC(=O)C1C2C=CC3(CN(Cc4ccc(C)cc4)C(=O)C13)O2 (configuration not stated) | -1 | -12 | 15 | 39* | 0
Cc1ccc(CN2CC[C@H]3C=CCc4cccc(c43)C2)cc1 | 7 | -18 | -13 | 57* | 0
CC1(C)O[C@@H]2[C@H](O1)[C@@H](COS(=O)(=O)O)O[C@H]2n1c(=S)[nH]c2c(=O)[nH]c(N)nc21 | -4 | -9 | 5 | 9 | 0
Cc1cc(C)nc(/N=C(\N)Nc2ccc(OCc3ccccc3)cc2)n1 | -2 | -5 | -13 | 70* | 63*
CC1CCC(=NNC(=O)Cc2ccccc2)CC1 (configuration not stated) | 1 | 9 | -10 | 43* | 0
COc1cc(OC)c(C(=O)NC23CC4CC(CC(C4)C2)C3)cc1OC | -2 | 65* | -2 | -3 | 1
Fc1cccc(NCc2ccccc2-c2nnc(-c3ccccc3Cl)o2)c1 | x | x | -7 | x | -1
S=c1[nH]nc(COc2ccccc2)n1/N=C/c1ccccc1Br | -1 | -11 | -2 | 38* | -1
CC(=O)c1c(C)[nH]c(C(=O)Nc2nc(C)cs2)c1C | -10 | -4 | -1 | 33* | 2
Cc1cc(NC(=O)COc2ccccc2)ccc1Cl | 2 | -37 | -29 | -15 | 0
COc1ccc(NC(=O)c2ccccc2N(Cc2ccccc2)S(C)(=O)=O)cc1OC | 2 | -2 | 37* | -5 | 0
COc1ccc(NC(=O)c2ccc(NC(=O)CN3CCN(c4ccc(O)cc4)CC3)cc2)cc1 | 124* | 23 | x | x | x
O=C1c2cccnc2C(Nc2ccc(Br)cc2Br)N1Cc1cccs1 (configuration not stated) | x | x | 2 | -10 | 2
CC(C)OC(=O)c1c2c(n3ccccc13)C(=O)c1ccccc1C2=O | u | 28 | 7 | 5 | 69*
COc1ccc2c(c1)-c1nc(NC(=O)c3ccco3)sc1CC2 | 3 | 1 | 2 | 5 | -1
OC(CNCC1COc2ccccc2O1)COCc1cccs1 (configuration not stated) | -3 | -14 | -35 | 31* | 0
Cc1nc(N2CCN(c3ccccn3)CC2)c2c(C)c(C(=O)N3CCN(c4cccc(Cl)c4)CC3)sc2n1 | -1 | -5 | 31* | 26 | 2

Source: PubChem BioAssay (National Center for Advancing Translational Sciences (NCATS))
